Measurements as given in PubChem BioAssay (EPA / NIEHS).
Results filed as inconclusive are left out. Calls of active or inactive are those of the source. How the source made its calls, unless noted: active means hit-call score of the fitted dose curve at least 0.9, where 1 is the maximum; inconclusive means response in the unintended direction; inactive means score below 0.9.

Tests used:
[1] = target: human RAR-related Orphan Receptor gamma (RORg), RORC (gene 6097) (UniProt P51449); test: ATG_RORg_TRANS: Attagene TRANS-FACTORIAL HepG2 Assay for human RAR-related Orphan Receptor gamma (RORg) (AID 2283011);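 on AC50: potency for induction of reporter transcripts above DMSO so activators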
How it was run: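 Transient MRTU transfection of HepG2 (TRANS format, exogenous NR-Gal4 chimera). 24 h dosing. Total RNA → oligo(dT) RT → PCR → 6-FAM labelling → HpaI cut → CE. Gain vs DMSO.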

[2] = target: Retinoic acid receptor RXR-alpha (Homo sapiens) (UniProt P19793); test: ATG_RXRa_TRANS: Attagene TRANS-FACTORIAL HepG2 Assay for human Retinoid X Receptor alpha (RXRa) (AID 2283012)
How it was run: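 Transient transfection of human HepG2 with multiple GAL4-UAS reporter constructs; 24 h compound exposure; total RNA isolated, reverse-transcribed, PCR-amplified, 6-FAM labelled, HpaI-cut, resolved by capillary electrophoresis. Positive-direction fit versus DMSO.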

[3] = target: human Retinoid X Receptor beta (RXRb), RXRB (gene 6257) (UniProt P28702); test: ATG_RXRb_TRANS: Attagene TRANS-FACTORIAL HepG2 Assay for human Retinoid X Receptor beta (RXRb) (AID 2283013)
How it was run: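 Transfect HepG2 with GAL4-UAS multi-reporter constructs (chimeric NR-Gal4, TRANS format); dose compound 24 h; isolate RNA, RT-PCR, FAM primer extension, HpaI digest; quantify by capillary electrophoresis; positive direction vs DMSO.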

[4] = target: human Thyroid Receptor alpha (THRa1), THRA (gene 7067) (UniProt P10827); test: ATG_THRa1_TRANS: Attagene TRANS-FACTORIAL HepG2 Assay for human Thyroid Receptor alpha (THRa1) (AID 2283014)
How it was run: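 Transient HepG2 transfection, NR-Gal4 chimera driving GAL4-UAS reporters; 24 h compound exposure; total RNA, oligo(dT) RT, PCR, fluorescent primer extension, capillary electrophoresis. Upward direction vs DMSO control.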

[5] = read-out: E-selectin (Homo sapiens) (UniProt P16581); test: BSK_3C_Eselectin: BioMAP Diversity Plus: 3C Assay for Eselectin Biomarker Activity (AID 2283015; active means hit-call score of the fitted dose curve at least 0.9, where 1 is the maximum; inactive means score below 0.9;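 on outcome: cell surface E-selectin protein quantified by ELISA 24 h after dosing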); details: primary human endothelial cells (HUVEC); actives raise or lower the signal
How it was run: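 HUVEC, 3C stimulation; compound exposure 24 h; E-selectin by ELISA; gain- or loss-of-signal fitted bidirectionally vs DMSO baseline.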

[6] = read-out: Interleukin-1 alpha (IL1a), IL1A (gene 3552); test: BSK_BE3C_IL1a: BioMAP Diversity Plus: BE3C Assay for Interleukin-1 alpha (IL1a) Biomarker Activity (AID 2283016; active means hit-call score of the fitted dose curve at least 0.9, where 1 is the maximum; inactive means score below 0.9); details: primary human bronchial epithelial cells; actives raise or lower the signal
How it was run: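 BE3C primary human bronchial epithelium; cpd 24 h; IL-1a by ELISA; bidirectional fit vs DMSO; parallel SRB (0.1% SRB, 10% TCA fix, 560 nm) for cytotoxicity.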

[7] = read-out: Monocyte Chemoattractant Protein-1 (MCP1), CCL2 (gene 6347); test: BSK_3C_MCP1: BioMAP Diversity Plus: 3C Assay for Monocyte Chemoattractant Protein-1 (MCP1) Biomarker Activity (AID 2283017; active means hit-call score of the fitted dose curve at least 0.9, where 1 is the maximum; inactive means score below 0.9); details: primary human endothelial cells (HUVEC); actives raise or lower the signal
How it was run: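 HUVEC, 3C system; 24 h chemical exposure; MCP-1 by ELISA; bidirectional curve fit vs DMSO baseline.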

[8] = read-out: Monocyte Chemoattractant Protein-1 (MCP1), CCL2 (gene 6347); test: BSK_4H_MCP1: BioMAP Diversity Plus: 4H Assay for Monocyte Chemoattractant Protein-1 (MCP1) Biomarker Activity (AID 2283018; active means hit-call score of the fitted dose curve at least 0.9, where 1 is the maximum; inactive means score below 0.9); details: primary human endothelial cells (HUVEC); actives raise or lower the signal
How it was run: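 ELISA read-out of MCP-1 from human vascular endothelial primary cells taken at 24 hours after compound exposure. Activity was fitted in both directions relative to DMSO, which served as negative control.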

[9] = read-out: Human Leukocyte Antigen - DR isotype (HLADR), HLA-DRA (gene 3122); test: BSK_3C_HLADR: BioMAP Diversity Plus: 3C Assay for Human Leukocyte Antigen - DR isotype (HLADR) Biomarker Activity (AID 2283019; active means hit-call score of the fitted dose curve at least 0.9, where 1 is the maximum; inactive means score below 0.9;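 on outcome: ELISA of cell-surface HLA-DR on HUVEC 24 h after dosing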); details: primary human endothelial cells (HUVEC); actives raise or lower the signal
How it was run: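 HUVEC, 3C stimulation, 24 h post-dose; HLA-DR by ELISA; bidirectional curve fit vs DMSO baseline; gain or loss of signal scored.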

[10] = read-out: Interleukin-8 (IL8), CXCL8 (gene 3576); test: BSK_3C_IL8: BioMAP Diversity Plus: 3C Assay for Interleukin-8 (IL8) Biomarker Activity (AID 2283020; active means hit-call score of the fitted dose curve at least 0.9, where 1 is the maximum; inactive means score below 0.9); details: primary human endothelial cells (HUVEC); actives raise or lower the signal
How it was run: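 ELISA read-out of IL-8 from human umbilical vein endothelium, measured 24 h after chemical dosing. Activity is expressed relative to DMSO negative control, with both increases and decreases fitted.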

Sequence of Retinoic acid receptor RXR-alpha (Homo sapiens) (P19793 whole entry, looked up, the tested form may be a part): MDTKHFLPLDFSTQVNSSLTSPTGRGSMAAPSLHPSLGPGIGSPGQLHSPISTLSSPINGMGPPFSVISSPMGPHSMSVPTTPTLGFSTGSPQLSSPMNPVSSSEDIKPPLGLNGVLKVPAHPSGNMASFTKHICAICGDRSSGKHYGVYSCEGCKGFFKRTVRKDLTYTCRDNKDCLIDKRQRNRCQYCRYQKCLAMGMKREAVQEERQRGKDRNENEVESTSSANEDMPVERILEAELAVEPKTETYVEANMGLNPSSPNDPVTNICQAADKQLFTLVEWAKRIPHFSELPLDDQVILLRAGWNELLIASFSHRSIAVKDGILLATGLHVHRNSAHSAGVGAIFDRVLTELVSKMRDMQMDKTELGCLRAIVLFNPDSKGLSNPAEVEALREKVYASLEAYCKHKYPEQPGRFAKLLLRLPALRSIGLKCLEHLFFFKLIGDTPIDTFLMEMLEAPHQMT
Sequence of E-selectin (Homo sapiens) (P16581 whole entry, looked up): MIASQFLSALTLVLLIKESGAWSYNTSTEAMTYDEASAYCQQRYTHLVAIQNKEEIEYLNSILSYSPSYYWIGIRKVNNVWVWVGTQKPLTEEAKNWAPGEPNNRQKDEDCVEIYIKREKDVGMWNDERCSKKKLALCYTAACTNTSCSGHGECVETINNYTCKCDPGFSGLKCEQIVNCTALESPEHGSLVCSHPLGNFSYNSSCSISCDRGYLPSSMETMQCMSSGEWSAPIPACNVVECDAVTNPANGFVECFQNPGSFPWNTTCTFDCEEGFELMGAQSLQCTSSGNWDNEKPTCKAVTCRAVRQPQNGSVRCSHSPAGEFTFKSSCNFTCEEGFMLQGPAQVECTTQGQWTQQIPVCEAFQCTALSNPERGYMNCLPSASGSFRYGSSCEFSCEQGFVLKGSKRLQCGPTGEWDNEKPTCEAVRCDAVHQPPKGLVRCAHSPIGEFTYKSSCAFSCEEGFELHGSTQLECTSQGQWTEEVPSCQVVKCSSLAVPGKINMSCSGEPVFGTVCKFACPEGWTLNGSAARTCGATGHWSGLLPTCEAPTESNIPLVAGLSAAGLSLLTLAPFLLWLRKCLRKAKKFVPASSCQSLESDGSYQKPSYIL
Sequence of human RAR-related Orphan Receptor gamma (RORg), RORC (gene 6097) (P51449 whole entry, looked up, the tested form may be a part): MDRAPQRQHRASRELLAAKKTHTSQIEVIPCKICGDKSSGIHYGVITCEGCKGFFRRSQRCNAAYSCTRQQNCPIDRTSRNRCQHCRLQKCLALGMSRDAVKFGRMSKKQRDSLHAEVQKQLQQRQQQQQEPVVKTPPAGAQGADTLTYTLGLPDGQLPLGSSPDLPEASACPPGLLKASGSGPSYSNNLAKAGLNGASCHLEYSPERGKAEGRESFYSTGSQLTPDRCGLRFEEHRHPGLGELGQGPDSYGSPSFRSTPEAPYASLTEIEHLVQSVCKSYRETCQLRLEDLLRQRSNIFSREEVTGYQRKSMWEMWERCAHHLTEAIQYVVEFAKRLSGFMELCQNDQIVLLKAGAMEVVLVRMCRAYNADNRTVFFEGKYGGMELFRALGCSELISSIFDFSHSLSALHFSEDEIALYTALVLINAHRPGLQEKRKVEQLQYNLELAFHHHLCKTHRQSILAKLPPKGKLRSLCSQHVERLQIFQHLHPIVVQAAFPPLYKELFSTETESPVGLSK
Sequence of human Thyroid Receptor alpha (THRa1), THRA (gene 7067) (P10827 whole entry, looked up, the tested form may be a part): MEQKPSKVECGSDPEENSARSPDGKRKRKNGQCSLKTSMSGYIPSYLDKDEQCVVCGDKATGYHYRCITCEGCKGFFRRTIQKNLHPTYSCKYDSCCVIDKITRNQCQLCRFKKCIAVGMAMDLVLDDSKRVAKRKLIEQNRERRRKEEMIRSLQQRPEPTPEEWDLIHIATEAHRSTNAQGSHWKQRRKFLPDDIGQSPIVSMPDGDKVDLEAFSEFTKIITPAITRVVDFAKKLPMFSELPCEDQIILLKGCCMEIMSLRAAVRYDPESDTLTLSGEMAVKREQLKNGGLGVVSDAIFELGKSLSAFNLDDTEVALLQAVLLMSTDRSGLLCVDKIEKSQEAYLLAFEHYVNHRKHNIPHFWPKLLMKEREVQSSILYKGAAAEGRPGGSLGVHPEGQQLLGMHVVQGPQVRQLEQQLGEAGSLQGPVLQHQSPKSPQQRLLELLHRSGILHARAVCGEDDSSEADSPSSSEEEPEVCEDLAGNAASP
Sequence of human Retinoid X Receptor beta (RXRb), RXRB (gene 6257) (P28702 whole entry, looked up, the tested form may be a part): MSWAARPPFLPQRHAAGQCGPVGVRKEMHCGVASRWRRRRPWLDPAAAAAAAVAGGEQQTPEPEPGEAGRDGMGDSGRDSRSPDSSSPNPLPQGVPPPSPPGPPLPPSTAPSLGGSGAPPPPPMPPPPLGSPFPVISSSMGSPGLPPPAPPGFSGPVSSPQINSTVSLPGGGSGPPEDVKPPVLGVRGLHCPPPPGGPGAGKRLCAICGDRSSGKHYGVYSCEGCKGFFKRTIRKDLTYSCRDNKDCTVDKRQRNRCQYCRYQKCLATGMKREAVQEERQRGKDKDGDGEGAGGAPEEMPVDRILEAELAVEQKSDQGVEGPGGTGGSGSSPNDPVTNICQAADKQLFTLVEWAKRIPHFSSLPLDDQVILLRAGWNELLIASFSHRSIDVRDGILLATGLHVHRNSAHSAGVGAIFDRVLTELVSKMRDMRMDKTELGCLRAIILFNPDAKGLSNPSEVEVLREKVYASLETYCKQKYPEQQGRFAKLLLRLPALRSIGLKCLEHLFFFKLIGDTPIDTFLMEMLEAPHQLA

SMILES: CC(=O)OCCCc1ccccc1
- outcome [1]: inactive
- outcome [2]: inactive
- outcome [3]: inactive

SMILES: CCCCC(CC)COC(=O)c1ccc(O)cc1 (stereo unspecified)
- outcome [1]: inactive
- outcome [2]: inactive
- AC50 [3]: 33.4 µM (active)
- outcome [4]: inactive

SMILES: C=CC(=O)OCCC#N
- outcome [1]: inactive
- outcome [2]: inactive
- outcome [3]: inactive

SMILES: CCO/C=C1\N=C(c2ccccc2)OC1=O
- outcome [1]: inactive
- outcome [2]: inactive
- outcome [3]: inactive

SMILES: CCCCCCCC(=O)OCCCCCC
- outcome [1]: inactive
- outcome [2]: inactive
- outcome [3]: inactive

SMILES: C=C1C[C@]23C[C@@]1(O)CC[C@H]2[C@@]12C=C[C@H](O)[C@@](C)(C(=O)O1)[C@H]2[C@@H]3C(=O)O
- outcome [1]: inactive
- outcome [2]: inactive
- outcome [4]: inactive

SMILES: CC1C2CC(CC2C2CCCC(O)C2)C1(C)C (stereo unspecified)
- outcome [1]: inactive
- outcome [2]: inactive
- outcome [3]: inactive

SMILES: C=CCCCCCCCCCC
- outcome [1]: inactive
- outcome [2]: inactive
- outcome [3]: inactive
- outcome [4]: inactive

SMILES: CC1(C)O[C@@H]2C[C@H]3[C@@H]4CCC5=CC(=O)C=C[C@]5(C)[C@@]4(F)[C@@H](O)C[C@]3(C)[C@]2(C(=O)CO)O1
- outcome [1]: inactive
- outcome [2]: inactive
- outcome [3]: inactive
- outcome [4]: inactive

SMILES: O=C(O)c1cccnc1C(=O)O
- outcome [1]: inactive
- outcome [2]: inactive
- outcome [3]: inactive

SMILES: CCCCCCCCCCCCCC(=O)OCC(O)CO (stereo unspecified)
- outcome [1]: inactive
- outcome [2]: inactive
- outcome [3]: inactive
- outcome [4]: inactive

SMILES: O=CN1CCOCC1
- outcome [1]: inactive
- outcome [2]: inactive
- outcome [3]: inactive
- outcome [5]: inactive
- outcome [6]: inactive
- outcome [7]: inactive
- outcome [8]: inactive
- outcome [9]: inactive
- outcome [10]: inactive

SMILES: CC(C)CCCCCCCCCCCCCCC(=O)O
- outcome [1]: inactive
- outcome [2]: inactive
- outcome [4]: inactive

SMILES: O=C(CS)OCCOC(=O)CS
- AC50 [1]: 67 µM (active)
- outcome [2]: inactive
- outcome [3]: inactive

SMILES: O=C(O)c1ccc(O)cc1
- outcome [1]: inactive
- outcome [2]: inactive
- outcome [3]: inactive
- outcome [4]: inactive

SMILES: CC(C)(C)C1=CC(=O)C(C(C)(C)C)=CC1=O
- AC50 [1]: 72 µM (active)
- outcome [2]: inactive
- AC50 [3]: 13.7 µM (active)
- outcome [4]: inactive

SMILES: CCOC(=O)CCc1ccccc1
- outcome [1]: inactive
- outcome [2]: inactive
- outcome [3]: inactive

SMILES: O=C1OC2(c3ccccc31)c1ccc(O)c(Br)c1Oc1c2ccc(O)c1Br
- outcome [1]: inactive
- outcome [2]: inactive
- outcome [4]: inactive
- AC50 [5]: 24.7 µM (active)
- AC50 [6]: 9.21 µM (active)
- AC50 [7]: 20 µM (active)
- AC50 [8]: 25.4 µM (active)
- AC50 [9]: 20 µM (active)
- AC50 [10]: 24.4 µM (active)

SMILES: CC1=CC[C@@]23C[C@@H]1C(C)(C)[C@@H]2CC[C@H]3C
- outcome [1]: inactive
- outcome [2]: inactive
- AC50 [3]: 58.9 µM (active)

SMILES: CCOC(=O)c1ccc(N)cc1
- outcome [1]: inactive
- outcome [2]: inactive
- outcome [4]: inactive

SMILES: CCCCCCC(O)CCCCCCCCCCC(=O)O (stereo unspecified)
- outcome [1]: inactive
- outcome [2]: inactive
- AC50 [3]: 22.7 µM (active)

SMILES: CN(c1nccc(=O)[nH]1)C1CCN(c2nc3ccccc3n2Cc2ccc(F)cc2)CC1
- outcome [1]: inactive
- outcome [2]: inactive
- outcome [4]: inactive
- outcome [5]: inactive
- outcome [6]: inactive
- outcome [7]: inactive
- outcome [8]: inactive
- outcome [9]: inactive
- outcome [10]: inactive

SMILES: OCCc1ccccc1
- outcome [1]: inactive
- outcome [2]: inactive
- outcome [3]: inactive
- outcome [4]: inactive

SMILES: CCCCOCC
- outcome [1]: inactive
- outcome [2]: inactive
- outcome [3]: inactive

SMILES: ON=C1CCCCC1
- outcome [1]: inactive
- outcome [2]: inactive
- outcome [3]: inactive

SMILES: CCCCCCC(CO)CCCC (stereo unspecified)
- outcome [1]: inactive
- outcome [2]: inactive
- AC50 [3]: 54.8 µM (active)
- outcome [5]: inactive
- outcome [6]: inactive
- outcome [7]: inactive
- outcome [8]: inactive
- outcome [9]: inactive
- outcome [10]: inactive

SMILES: Cc1ncc([N+](=O)[O-])n1CCO
- outcome [1]: inactive
- outcome [2]: inactive
- outcome [3]: inactive

SMILES: CC(=O)c1ccccn1
- outcome [1]: inactive
- outcome [2]: inactive
- outcome [3]: inactive

SMILES: Cc1ccc(N)c(S(=O)(=O)O)c1
- outcome [1]: inactive
- outcome [2]: inactive

SMILES: C=Cc1ccc(C(C)(C)C)cc1
- outcome [1]: inactive
- outcome [2]: inactive

SMILES: O=[N+]([O-])c1ccc(O)cc1C(F)(F)F
- outcome [1]: inactive
- outcome [2]: inactive
- outcome [3]: inactive

SMILES: CCOC(=O)CC(C)O (stereo unspecified)
- outcome [1]: inactive
- outcome [2]: inactive
- outcome [4]: inactive

SMILES: Nc1ccc(Cl)c([N+](=O)[O-])c1
- outcome [1]: inactive
- outcome [2]: inactive

SMILES: CC(=O)C1(C)CC2=C(CCCC2(C)C)CC1C (stereo unspecified)
- outcome [1]: inactive
- outcome [2]: inactive
- AC50 [3]: 36.1 µM (active)
- AC50 [6]: 20 µM (active)
- AC50 [7]: 11 µM (active)
- AC50 [8]: 10.4 µM (active)
- AC50 [9]: 10.4 µM (active)
- AC50 [10]: 5.52 µM (active)

SMILES: O=C(O)c1cc(C(=O)O)cc([N+](=O)[O-])c1
- outcome [1]: inactive
- outcome [2]: inactive
- outcome [3]: inactive
- outcome [4]: inactive

SMILES: CCC(C)c1cc([N+](=O)[O-])cc([N+](=O)[O-])c1OC(=O)OC(C)C (stereo unspecified)
- outcome [1]: inactive
- AC50 [2]: 32.6 µM (active)
- AC50 [5]: 17.9 µM (active)
- AC50 [6]: 25.4 µM (active)
- AC50 [7]: 29.5 µM (active)
- AC50 [8]: 5.06 µM (active)
- AC50 [9]: 9.38 µM (active)
- AC50 [10]: 34.1 µM (active)

SMILES: CS(=O)(=O)c1ccc(Cl)cc1
- outcome [1]: inactive
- outcome [3]: inactive

SMILES: OCCCCC(O)CO (stereo unspecified)
- outcome [1]: inactive
- outcome [4]: inactive

SMILES: C=C(C#N)C(=O)OCC
- outcome [1]: inactive
- outcome [4]: inactive

SMILES: C=Cc1ccc(C)cc1
- outcome [1]: inactive
- outcome [3]: inactive
- outcome [4]: inactive
